Laboratory results reported in ChEMBL document CHEMBL3988442, “University of Dundee, Small-Polar-MMV Screening Library” (2021).
About 13,000 (27%) of roughly 48,000 compounds showed an effect of 50% or more. The list shows a part of the results.

What follows are molecules tested on Wolbachia pipientis (assay: Anti-Wolbachia Cell-Based Screen). Details: 5 µM.
Type: functional
Set-up: scale not given: in the data most compounds retested in dose-response had high values

Structure (SMILES)	Percent Effect
Oc1cccc2ccc(CN3CCC4(CCNCC4)C3)nc12	2.778%
Cc1nc(C2CCN(C(C)C)CC2)sc1Br	83.07%
Cc1ccc2c(n1)N(CC1CC1)CCN(S(=O)(=O)C1CC1)C2.O=C(O)C(F)(F)F	2.676%
COCCNC(=O)C[C@@H]1COC[C@H]2CN(Cc3cccnc3)C[C@@H]12	116.3%
Cn1cc(N2C[C@@H]3CN(Cc4ccccn4)C[C@@H]3C2=O)cn1.O=C(O)C(F)(F)F.O=C(O)C(F)(F)F	-17.49%
c1ccc(COC[C@H]2CC[C@H]3[C@H](CCN3Cc3ccco3)O2)nc1	102.6%
O=C(O)C(F)(F)F.O=C(O)C(F)(F)F.c1ccc(OC[C@]23COC[C@H]2CN(C2CCOCC2)C3)nc1	115.9%
Cc1oncc1C(=O)N1CC[C@H]2[C@H](C[C@@H](CN3CCCC3)N2C)C1.O=C(O)C(F)(F)F.O=C(O)C(F)(F)F	90.36%
CCS(=O)(=O)c1nnc([C@@H](N)Cc2ccccc2)o1	144%
CCc1cc(CN(C)C(=O)CN2CC(Cc3ccccc3)CC2=O)on1 (configuration not stated)	4.825%
CC(C)N1[C@H](Cn2cncn2)C[C@@H]2CN(c3ncccn3)CC[C@@H]21.O=C(O)C(F)(F)F	2.319%
COc1cccc(CN2CCN3C(=O)NC[C@H]3C2)n1	7.899%
Cc1cc(CC(=O)N2CCN(C)[C@@H]3CS(=O)(=O)C[C@@H]32)ccc1F	-18.64%
COC1CCC[C@@H]2CN(Cc3csc(C)n3)C[C@H]12.O=C(O)C(F)(F)F (some centres not stated)	-10.37%
O=C(O)C(F)(F)F.O=C(O)C(F)(F)F.c1cncc(OC[C@]23COC[C@H]2CN(C2CCC2)C3)c1	103%
O=C(C[C@H]1[C@H]2CN(Cc3ccncc3)C[C@@H]12)N1CCCC1.O=C(O)C(F)(F)F.O=C(O)C(F)(F)F	16.46%
Cn1nc(CN2CCCCC(N)C2)c2c(Cl)cccc21 (configuration not stated)	-4.304%
O=C(NC1CC(F)(F)C1)[C@]12COC[C@H]1CN(Cc1cccnc1)C2.O=C(O)C(F)(F)F.O=C(O)C(F)(F)F	1.025%
NCC1(c2cccc(C(F)(F)F)c2)CCCC1	-13.69%
CC(C)(C)n1cc(C(=O)O)c(-c2ccc(F)cc2F)n1	0.2477%
COc1cccc(CC(=O)N2CCCSCC2CN2CCCC2)c1 (configuration not stated)	23.31%

Structure (SMILES)	Percent Effect
O=C([C@@H]1CC[C@@H]2[C@@H](CCN2Cc2ccncc2)O1)N1CCCCO1	-7.886%
O=C(O)C(F)(F)F.O=C(O)C(F)(F)F.c1ccc(CO[C@H]2CC[C@H]3[C@H]2OCCN3Cc2nccs2)nc1	-10.71%
Cc1cc(C)c(CNc2nc3ccccc3cc2CO)c(=O)[nH]1	34.93%
O=C(CN1CCN(C(=O)Cc2ccc3c(c2)OCCO3)CC1)NC1CC1	5.479%
O=C(Cc1cccs1)N1C[C@@H]2OCCN(CC3CCCO3)[C@@H]2C1.O=C(O)C(F)(F)F (some centres not stated)	-0.9645%
Cc1cccc(CO[C@@H]2CC[C@H]3[C@H]2OCCN3Cc2ccoc2)n1	89.7%
O=C(C[C@@H]1COC[C@H]2CN(C3CCC3)C[C@@H]12)NCc1cccnc1.O=C(O)C(F)(F)F.O=C(O)C(F)(F)F	108.6%
Cc1cccc(CN2CCN3C[C@H](Oc4cccnc4)C[C@H]3C2)n1.O=C(O)C(F)(F)F.O=C(O)C(F)(F)F.O=C(O)C(F)(F)F	-1.606%
CC(C)(C)c1cn(C[C@H]2CC3CCN2C[C@@H]3C(=O)N2CCOCC2)nn1 (some centres not stated)	-7.534%
COCC(=O)NC[C@H]1C[C@@H]2CCN1C[C@@H]2CN1CCc2ccccc2C1	-3.386%
CO[C@H]1CCN(Cc2ccccn2)[C@@H]2CN(Cc3ccco3)C[C@H]12.O=C(O)C(F)(F)F.O=C(O)C(F)(F)F.O=C(O)C(F)(F)F	-3.065%
O=C(O)C(F)(F)F.O=C(O)C(F)(F)F.c1cncc(OC[C@@]23CCC[C@@H]2CN(CC2CCOCC2)C3)c1	108.6%
CN(Cc1ccco1)[C@@H]1CN(Cc2cccnc2)[C@@H]2CCCO[C@H]12.O=C(O)C(F)(F)F.O=C(O)C(F)(F)F.O=C(O)C(F)(F)F	8.312%
Cc1ccnc(CC(C)N(C)Cc2ccc3c(c2)OCCO3)c1 (configuration not stated)	2.178%
CN1CCC2(CC1)CNC(=O)c1ccccc1O2	-4.791%
O=C(O)C(F)(F)F.c1cnc(N2CCC3(CCN(CC4CCOC4)C3)CC2)nc1 (configuration not stated)	-13.35%
Cc1ccc(N2C[C@@H]3CN(Cc4ccoc4)CCO[C@@H]3C2)nn1.O=C(O)C(F)(F)F.O=C(O)C(F)(F)F	-36.31%
CC(C)c1cc(N2CCC3(CC2)CN(C)CCN3C)ncn1	-0.4054%
Cc1nc(C)c(C)c(N2CCC3(CCN(C)C3)C2)n1 (configuration not stated)	-3%
Cc1cnc(N2CC[C@H]3[C@H](C[C@@H](CN(C)C)N3C)C2)nc1.O=C(O)C(F)(F)F.O=C(O)C(F)(F)F.O=C(O)C(F)(F)F	-11.75%
CCCS(=O)(=O)N1CCN(CCOC)c2nc(C)ccc2C1.O=C(O)C(F)(F)F	12.9%

Structure (SMILES)	Percent Effect
COc1cc(CNC(C)Cn2cccn2)cc2c1OCCO2.Cl (configuration not stated)	99.62%
COc1ccc(C(=O)C2CCCN(Cc3ccc(C)o3)C2)c(OC)c1 (configuration not stated)	-6.752%
Cn1ccnc1CN1CCN2C[C@H](Oc3cncnc3)C[C@H]2C1.O=C(O)C(F)(F)F.O=C(O)C(F)(F)F	-0.7067%
CCc1nc(CC(=O)N2CCCC2CN2CCCC2)cs1 (configuration not stated)	-9.906%
O=C(C[C@@H]1COC[C@H]2CN(Cc3cccnc3)C[C@@H]12)N1CCCC1.O=C(O)C(F)(F)F.O=C(O)C(F)(F)F	109.1%
Cc1ccc2c(n1)N(C)CCN(Cc1ccco1)C2.O=C(O)C(F)(F)F.O=C(O)C(F)(F)F	-3.328%
O=C(COc1cccc(F)c1)N1C[C@@H](O)[C@H](N2CCOCC2)C1	106.1%
O=C1NC[C@H]2CN(Cc3ccccn3)CCN12	-1.346%
CC(Cc1c(F)cccc1F)NC(=O)NCc1ncnn1C (configuration not stated)	1.27%
CCS(=O)(=O)N1CCc2c(COC)cncc2C1	85.06%
O=C(O)C(F)(F)F.O=C(O)C(F)(F)F.c1ccc(CO[C@@H]2C[C@H]3CN(c4ncccn4)CCN3C2)nc1	-5.237%
CC(C)CN1C(=O)C2(CCCC2)NC1c1cccnc1 (configuration not stated)	-3.888%
CCc1nnc(CN(C)C(=O)CN2CC(c3ccccc3)CC2=O)o1 (configuration not stated)	5.104%
Fc1ccc(CN2C[C@@H](OCc3ccccn3)[C@H]3COC[C@H]32)cc1.O=C(O)C(F)(F)F.O=C(O)C(F)(F)F	103%
CO[C@H]1CCN(c2ncc(F)cn2)[C@@H]2CN(Cc3ccco3)C[C@H]12.O=C(O)C(F)(F)F.O=C(O)C(F)(F)F	23.38%
Cc1n[nH]c2c1C(c1ccc3c(c1)OCO3)SCC(=O)N2 (configuration not stated)	118.8%
COCCN1CCO[C@H]2[C@H](OCc3cccc(C)n3)CC[C@@H]21	8.918%
Cl.FC(F)CNc1cnc(C2CCNCC2)cn1	73.95%
CC(C)NC(=O)c1ccc2c(c1)C1(CCN(C)CC1)C(=O)N2.O=C(O)C(F)(F)F	109.7%
O=C1Nc2ccccc2CC12CCN(CCO)C2 (configuration not stated)	-5.884%
Cn1nc(-c2cccs2)cc1[C@H]1CN2CC[C@H]1C[C@@H]2CN	-6.528%

Structure (SMILES)	Percent Effect
CCCn1ncc(CN2CCCC(C(=O)c3ccc(Cl)cc3C)C2)c1C (configuration not stated)	-13.45%
COc1cccc(Cn2cc(C3=CCN(CCO)CC3)cn2)c1	104.2%
CCn1cc(C2=CCN(CCCOc3ccccc3)CC2)cn1	20.1%
O=C(O)C(F)(F)F.O=C(O)C(F)(F)F.c1ccc(CO[C@@H]2CN(Cc3nccs3)[C@@H]3COC[C@@H]32)nc1	102.5%
CN1C(=O)CCC12CCCN(Cc1nccs1)C2.O=C(O)C(F)(F)F (configuration not stated)	0.9809%
CCOC(=O)[C@@H]1[C@@H](c2ccccc2)CN2CCN(C(=O)C3CC3)C[C@H]12	90.7%
O=C(C1CC1)N1CCC2(CC1)CNCCO2	0.5147%
Cc1noc(C)c1CN1CCOC2(CCCN(c3nncs3)C2)C1.O=C(O)C(F)(F)F (configuration not stated)	-6.2%
O=C(COc1ccc(F)cc1)N1CCCSCC1CN1CCOCC1 (configuration not stated)	-0.3394%
CC(C)NC(=O)N1CCOC2(CNC2)C1	2.797%
CN1CCO[C@H]2CN(C(=O)c3ccncc3F)C[C@H]21.O=C(O)C(F)(F)F	-9.265%
NC1(c2nc(-c3cccs3)cc(=O)[nH]2)CCCCC1	-5.956%
Cc1ncc2c(c1C(=O)O)CCN(c1ncc(F)cn1)C2.O=C(O)C(F)(F)F	-15.02%
CCN1CCC2(COCc3c(C)nc(N4CCOCC4)nc32)C1 (configuration not stated)	5.011%
CCN1CCc2[nH]cnc2C12CCN(c1ccc(Cl)cn1)CC2	20.82%
Cc1cccc(CN2C[C@@H](NC(=O)C3CC3)[C@H]3OCCC[C@H]32)n1.O=C(O)C(F)(F)F.O=C(O)C(F)(F)F	-26.04%
Cc1n[nH]c2c1C(c1ccsc1)SCC(=O)N2 (configuration not stated)	0.06284%
OC[C@@H]1[C@@H](c2ccccc2)CN2CCN(c3ccccn3)C[C@H]12	121.4%
CN1C(Cn2cccn2)C[C@@H]2CN(Cc3cccnc3)CC[C@@H]21.O=C(O)C(F)(F)F.O=C(O)C(F)(F)F.O=C(O)C(F)(F)F.O=C(O)C(F)(F)F (some centres not stated)	103.4%
